# Experimental data reported in PubChem BioAssay AID1159506 (National Center for Advancing Translational Sciences (NCATS), 2015).
# Whole data set: some 59,000 sequences, median the read-out near -0.00055, cut for the lowest 2% near -2. Shown is part of a subset that was picked to be rich in the lowest values.
# Assay: Identification of proteins required for the processing of the EWS-FLI1 nascent transcript;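 further: robust z of luciferase light less the median z of siRNAs with the same seed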
# Settings: TC32 Ewing sarcoma NR0B1-luc vs CMV-luc (EWS-FLI1 target promoter against control promoter), 48 h; screened at 20 nM (by protocol)
# Description: Ewing sarcoma (ES) cells depend on the EWS-FLI1 fusion transcription factor for cell survival. Using an assay of EWS-FLI1 activity and genome-wide siRNA screening we have identified proteins required for the processing of the EWS-FLI1 nascent transcript. Parallel genome-wide siRNA-mediated RNAi screens were conducted in Ewing sarcoma TC32 cell lines expressing a luciferase (luc) reporter protein driven by either the promoter of the EWS-FLI1 target gene NR0B1 (TC32-NR0B1-luc) or the CMV promoter (TC32-CMV-luc). Luciferase activity was assessed 48 hours post siRNA-transfection.
# Twenty microl of serum-free media containing Lipofectamine RNAiMax (0.05 microl) was added to wells containing siRNA (0.8 pmol). Lipid and siRNA were allowed to complex for 45 min at ambient temperature before addition of 600 cells in RPMI-1640, 20% FBS to yield final transfection mixtures containing 20 nM siRNA in RPMI-1640, 10% FBS. Luciferase expression was measured using OneGlo (Promega, Madison, WI). The genome-wide screening campaign was conducted using Ambion's human genome library version 4.1 (Ambion, Austin TX). This library targets approximately 21000 human genes, three siRNAs per gene. Each siRNA is arrayed in an individual well of a 384-well plate. Parallel transfections were conducted in TC32-NR0B1-luc and TC32-CMV-luc cell lines and luciferase expression (OneGlo, Promega) was assayed 48 h later on a PerkinElmer Envision 2104 Multilabel plate reader (PerkinElmer, Waltham, MA). Qiagen's AllStars Negative control was incorporated on all screening plates for normalization (16 wells per plate). Qiagen, Germantown, MDsiGL4 was incorporated as a positive transfection control (16 wells per plate) on all plates. […] The raw luciferase data for the NR0B1- and CMV-luc screens were normalized and z-score-MAD transformed using standard methods (Chung et al., 2008). The miRNA-like seed sequence of every siRNA was determined and the median z-score for all siRNA sequences with the same seed sequence was calculated. This z-score was subtracted from the z-score associated with each siRNA with that seed sequence to generate a seed-adjusted z-score value (Z) that was used when the results for the three siRNAs corresponding to each gene were compared (Marine et al., 2012)
row,Sequence,seed-corrected z-score
1,UGUCUUGUAGAUUUCCACC against TATDN1,-0.0339
2,UUCCGGAUUACACCAGUGC against FAM171A2,0.108
3,UCCGCGUAUAAAUAGGUGC against RSPH1,-0.487
4,UGAGGAACCAGUUCCAAGG against TMEM60,-0.737
5,UUAGCUUCCUCCAAAAUGC against LOC342293,1.1
6,AACGAAACAAACUUGGUCC against NGEF,0.943
7,UAACCUCUGGGUCACAUGC against ACIN1,0.0177
8,AAUGUUGUUCUGUUUGUCC against FAM122C,-1.09
9,ACAGAUGUCACACUCGAAG against ZNF581,0.251
10,UGUCUUCUAAGUAGAGCCU against VIPR2,-2.47
11,UAUUGAAGGACUCCUGAUC against RAB1A,0.0899
12,UCUGUUUCCAUUGCGUUCU against FLJ41278,-0.527
13,UGAUGUCUACAAUAUCACC against RPL21P20,-2.36
14,UGUUGUACAACGAUAGCCU against RELL1,-0.595
15,AAUUCGAUUAGAGAGUGUC against SENP5,0.00396
16,UCGGCAAUAAUCUCGGCCU against HNRNPA0,0.556
17,AAAGAUUAAGGUACCAUAG against OR5J2,0.72
18,AUUCAUUCUUAUUAAGUGC against GPX5,-0.0754
19,AUUCAUAGAAGUAUUCUGC against WIF1,-0.598
20,UUAGCAACCACGGACACUG against ACR,0.604
21,AUCGCAAUAAUUUCAUCUG against NOL8,-0.121
22,UUUCCAACAUGAUCCACUG against TM2D2,0.00525
23,UGAUGAGCGAGAAGGUACC against DLL4,1.41

row,Sequence,seed-corrected z-score
1,UGCUCUUUUGCUUACGUGG against GAB1,-1.74
2,UUCGCCUCUUGUGCUAUCG against CFAP221,0.264
3,AAAAGUCCAAACAAUACCC against GPR156,-0.327
4,AUAGAUAUGUUCACAAGUG against UNC119B,0.327
5,UAAGCAGCUUGUAUUGCUC against KIAA0513,0.461
6,UUCGUUAGUUGUUCUAGGC against RB1CC1,-2.96
7,AAUGGUAUCAUUCACCUUG against RPS4X,1.54
8,UUAUAUUCAUCCUUGUGAC against CRKL,0.239
9,UUCAUUAUCAUCUAGGUGG against ACTR5,-0.49
10,UCCUCUGUAACCACACUCG against GPT2,-0.193
11,UGCCCAAAUAGAAUUCUGU against RPL35A,-0.216
12,AAACCUAAAAAUGCACUCC against MAGEE1,0.116
13,UGAUAAACCACAGCAACUC against TYMS,1.01
14,UUUGCAGCCUCGGUUAUAG against PWWP2B,0.352
15,UCCUGAACAGGCUUAUCCC against AXIN1,0.946
16,UACGUUUCUGAAGAAGGUG against FAM231D,1.63
17,AAGUCUACAAGUGAUCUCU against ATP6V0E2-AS1,-2.23
18,AAUAUGUCCAGCCCAGCUG against CLIC1,-0.000686
19,UACGAAUCAAACCAAGAUC against RASGRP3,-0.4
20,UUUCUGCACAGGAAUAUCG against CD37,-3.03
21,UACAGGGACACCACCUUGC against BOK,-0.14
22,UGACGUGUCAUUCUCAUAC against ZNF69,-2.01
23,UUCUGGAUUAUAGUCAUCC against CWC22,0.478

row,Sequence,seed-corrected z-score
1,UGAUAUAUAAGGCCCGGAC against RPL10A,-3.19
2,AUAUGUAUCAGAACUGGGA against SAE1,-0.67
3,UUCUUGUACUGCACCAUCU against PHLDA1,2.51
4,UUCCAGAAAAAGCCGCACG against PLD6,-0.608
5,UUCAGGGUAAGGUGGAUGG against UBD,0.588
6,UAGUUGGUUAAAUUGGACC against TEKT3,-0.0576
7,UGCUUUAACUGGAUACAUC against NPHP1,-2.27
8,UUAGUUGCAAGGCAUUCAG against FAM135A,-4.23
9,UCUUUGCUAAGCUCGGAGG against RAD51C,-2.07
10,UAAAGAUCAAUUCGCUUUG against GLRB,-0.775
11,UACAUAGCUGCAUAGACAC against PLPPR5,-2.18
12,UAAGCAUCUCACAAAAUCG against MITD1,-0.778
13,AACGUGUCACCACAUAUGG against MAPK10,-2.05
14,AUAAUACCAACUCAAAUGC against FRRS1L,1.1
15,UCUGAGAUAACAGUUCCUG against LOC644681,-0.647
16,UCAGCAUAUAGCAGGAUCC against NPR2,-0.565
17,UCAGUUUGAUUAUUUCUCU against RASSF4,0.41
18,ACAACUAUGAUUUUAAGGC against ACSL1,0.252
19,UGUUUUGCCGUCGAGGUGC against LOC642620,0.782
20,AGACUGUAAAAGAUCUGUG against CCDC106,-0.709
21,UAAUCUUUUCAUGCAACUC against SNCA-AS1,-2.06
